Data as given in PubChem BioAssay AID1159580 (chemical genetic matrix, 2015).
Among all 5,500 compounds or so, about 2,000 (36%) were called active. Roughly 18% stayed inconclusive and do not appear here. No stated cut-off is given here; in the data, active means normalized growth mostly below about 0.91 (no sharp cut-off); inconclusive means no clear call, values can overlap the other calls; inactive means mostly above about 0.92. The list shows a part of the results.

Test: chemical genetic growth profiling, strain panel (AID 1159580);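 further: tested at 20 µM; growth read once vehicle control cultures reached saturation at 30 °C; 1 = growth at the plate median or of vehicle wells; lower values mean less growth of the strain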
Details: growth OD

Measured: normalized growth

Cc1coc2ccccc2c1=O
inactive: S. cerevisiae deletion strains, locus YAL013W, strain DEP1, hits give low values 0.999 | S. cerevisiae deletion strains, locus YBR021W, strain FUR4, hits give low values 0.998 | S. cerevisiae deletion strains, locus YBR229C, strain ROT2, hits give low values 1.01 | S. cerevisiae deletion strains, locus YCL029C, strain bik1, hits give low values 1.02 | S. cerevisiae deletion strains, locus YDL035C, strain GPR1, hits give low values 1 | S. cerevisiae deletion strains, locus YDL074C, strain BRE1, hits give low values 1 | S. cerevisiae deletion strains, locus YDL101C, strain DUN1, hits give low values 1.01 | S. cerevisiae deletion strains, locus YDL134C, strain PPH21, hits give low values 1 | S. cerevisiae deletion strains, locus YDL185W, strain tfp1, hits give low values 1.01 | S. cerevisiae deletion strains, locus YDL192W, strain arf1, hits give low values 1.03 | S. cerevisiae deletion strains, locus YDR101C, strain arx1, hits give low values 1.01 | S. cerevisiae deletion strains, locus YDR150W, strain NUM1, hits give low values 1 | S. cerevisiae deletion strains, locus YDR162C, strain NBP2, hits give low values 1.01 | S. cerevisiae deletion strains, locus YDR318W, strain mcm21, hits give low values 1.02 | S. cerevisiae deletion strains, locus YDR388W, hits give low values 1.02 | S. cerevisiae deletion strains, locus YDR502C, strain sam2, hits give low values 1.02 | S. cerevisiae deletion strains, locus YEL061C, strain CIN8, hits give low values 1 | S. cerevisiae deletion strains, locus YER110C, hits give low values 1.03 | S. cerevisiae deletion strains, locus YER155C, strain BEM2, hits give low values 1.01 | S. cerevisiae deletion strains, locus YER167W, strain BCK2, hits give low values 1.01 | S. cerevisiae deletion strains, locus YGL078C, strain dbp3, hits give low values 1.02 | S. cerevisiae deletion strains, locus YGL086W, strain mad1, hits give low values 1.02 | S. cerevisiae deletion strains, locus YGL248W, strain PDE1, hits give low values 1 | S. cerevisiae deletion strains, locus YGR078C, strain PAC10, hits give low values 1.01 | S. cerevisiae deletion strains, locus YGR135W, strain pre9, hits give low values 1.01 | S. cerevisiae deletion strains, locus YGR229C, strain SMI1, hits give low values 0.991 | S. cerevisiae deletion strains, locus YGR252W, strain gcn5, hits give low values 1.03 | S. cerevisiae deletion strains, locus YHR030C, strain SLT2, hits give low values 0.997 | S. cerevisiae deletion strains, locus YHR079C, strain IRE1 (second series), hits give low values 1.02 | S. cerevisiae deletion strains, locus YHR094C, strain hxt1, hits give low values 1.02 | S. cerevisiae deletion strains, locus YHR129C, strain ARP1, hits give low values 1 | S. cerevisiae deletion strains, locus YHR200W, strain rpn10, hits give low values 1.03 | S. cerevisiae deletion strains, locus YIL066C, strain RNR3, hits give low values 1.01 | S. cerevisiae deletion strains, locus YIL073C, strain SPO22, hits give low values 1.09 | S. cerevisiae deletion strains, locus YIL125W, strain kgd1, hits give low values 1.03 | S. cerevisiae deletion strains, locus YIR030C, strain dcg1, hits give low values 1.03 | S. cerevisiae deletion strains, locus YJL095W, strain BCK1, hits give low values 0.988 | S. cerevisiae deletion strains, locus YJL134W, strain LCB3, hits give low values 0.999 | S. cerevisiae deletion strains, locus YJL168C, strain set2, hits give low values 1.03 | S. cerevisiae deletion strains, locus YJL187C, strain SWE1 (second series), hits give low values 1 | S. cerevisiae deletion strains, locus YJR043C, strain POL32, hits give low values 0.992 | S. cerevisiae deletion strains, locus YJR075W, strain HOC1, hits give low values 1 | S. cerevisiae deletion strains, locus YKL009W, strain mrt4, hits give low values 1.02 | S. cerevisiae deletion strains, locus YKL068W, hits give low values 1.01 | S. cerevisiae deletion strains, locus YKL085W, strain MDH1 (second series), hits give low values 1.01 | S. cerevisiae deletion strains, locus YKL085W, strain MDH1, hits give low values 1.01 | S. cerevisiae deletion strains, locus YKL190W, strain CNB1, hits give low values 1 | S. cerevisiae deletion strains, locus YKR001C, strain vps1, hits give low values 1.02 | S. cerevisiae deletion strains, locus YLR039C, strain RIC1, hits give low values 1.01 | S. cerevisiae deletion strains, locus YLR058C, strain SHM2, hits give low values 1 | S. cerevisiae deletion strains, locus YLR102C, strain apc9, hits give low values 1.04 | S. cerevisiae deletion strains, locus YLR262C, strain YPT6, hits give low values 1.01 | S. cerevisiae deletion strains, locus YLR268W, strain sec22, hits give low values 1.01 | S. cerevisiae deletion strains, locus YLR330W, strain CHS5, hits give low values 1.01 | S. cerevisiae deletion strains, locus YLR342W, strain FKS1 (second series), hits give low values 1.01 | S. cerevisiae deletion strains, locus YLR371W, strain rom2, hits give low values 1.03 | S. cerevisiae deletion strains, locus YLR418C, strain cdc73, hits give low values 1.01 | S. cerevisiae deletion strains, locus YML016C, strain PPZ1, hits give low values 1 | S. cerevisiae deletion strains, locus YML032C, strain rad52, hits give low values 1.05 | S. cerevisiae deletion strains, locus YML124C, strain tub3, hits give low values 1.02 | S. cerevisiae deletion strains, locus YMR078C, strain ctf18, hits give low values 1.03 | S. cerevisiae deletion strains, locus YMR223W, strain ubp8, hits give low values 1.02 | S. cerevisiae deletion strains, locus YMR263W, strain SAP30, hits give low values 0.998 | S. cerevisiae deletion strains, locus YMR307W, strain GAS1, hits give low values 1 | S. cerevisiae deletion strains, locus YNL067W, strain RPL9B, hits give low values 0.992 | S. cerevisiae deletion strains, locus YNL128W, strain TEP1, hits give low values 1.01 | S. cerevisiae deletion strains, locus YNL153C, strain GIM3, hits give low values 0.985 | S. cerevisiae deletion strains, locus YNL233W, strain BNI4, hits give low values 0.995 | S. cerevisiae deletion strains, locus YNL250W, strain rad50, hits give low values 1.03 | S. cerevisiae deletion strains, locus YNL271C, strain bni1, hits give low values 1.03 | S. cerevisiae deletion strains, locus YNL298W, strain CLA4, hits give low values 1.02 | S. cerevisiae deletion strains, locus YNL307C, strain MCK1, hits give low values 1.03 | S. cerevisiae deletion strains, locus YNL322C, strain KRE1, hits give low values 1 | S. cerevisiae deletion strains, locus YNR052C, strain pop2, hits give low values 1.04 | S. cerevisiae deletion strains, locus YOL006C, strain TOP1, hits give low values 0.974 | S. cerevisiae deletion strains, locus YOL012C, strain htz1 0.801 | S. cerevisiae deletion strains, locus YOL147C, strain pex11, hits give low values 1.02 | S. cerevisiae deletion strains, locus YOR061W, strain CKA2, hits give low values 1 | S. cerevisiae deletion strains, locus YOR069W, strain VPS5, hits give low values 0.998 | S. cerevisiae deletion strains, locus YOR136W, strain idh2, hits give low values 1.02 | S. cerevisiae deletion strains, locus YOR144C, strain elg1, hits give low values 1.01 | S. cerevisiae deletion strains, locus YOR184W, strain ser1, hits give low values 1.04 | S. cerevisiae deletion strains, locus YOR316C, strain cot1, hits give low values 1.02 | S. cerevisiae deletion strains, locus YPL055C, strain LGE1, hits give low values 1.01 | S. cerevisiae deletion strains, locus YPL241C, strain CIN2, hits give low values 1 | S. cerevisiae deletion strains, locus YPR119W, strain clb2, hits give low values 1.03 | S. cerevisiae deletion strains, locus YPR141C, strain kar3, hits give low values 1.03 | S. cerevisiae deletion strains, locus YPR163C, strain tif3, hits give low values 1.03 | S. cerevisiae deletion strains, locus YPR167C, strain met16, hits give low values 1.03 | S. cerevisiae deletion strains, strain wtn01, hits give low values 1.03 | S. cerevisiae strains, strain wild type, hits give low values 1
